KB-3-1 tox – KB-3-1 parental cell cytotoxicity; AID 1347075; Potency, µM (doses to about 46.1 µM), most hits filed as cytotoxic; hit rate 1.4% among 400,000; KB-3-1 viability, CellTiter-Glo ATP luminescence, 72 h; note: % is set by controls: 0 for no effect and ±100 for the full control effect; nearly all actives have a fitted effect of over 60% in size
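Screening of KB-3-1 cells (DMEM, 10% FBS, phenol-red free) ran from lowest to highest compound concentration; after 72 h at 37 °C viability was read luminescently and curves fitted.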
KB-V1 MDR tox – KB-V1 MDR subline cytotoxicity; KB-V1 MDR cells viability, CellTiter-Glo, 72 h; hit rate 3.4% among 400,000; Potency, µM (top dose mostly 46.1 µM), actives largely listed as cytotoxic; note: % is set by controls: 0 for no effect and ±100 for the full control effect; nearly all actives have a fitted effect of over 60% in size
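Cytotoxicity via CellTiter-Glo luminescence after 72 h compound exposure at 37 degrees C. Cells: drug-selected KB-V1 line, DMEM phenol-red free plus 10% FBS. Compounds tested at multiple concentrations; normalized data fitted to concentration-effect curves.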
SW480 rereplic – DNA re-replication induction in SW480 cells | Potency, µM (doses to about 46.1 µM), without a hit: top-dose re-replication activation, usual class: activators | SW480 DNA re-replication, Hoechst DNA content imaging, 48 h | hit rate 1.8% among 340,000; note: % of control where 0% means no effect; nearly all actives have a fitted effect of over 55% in size
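Treated cells incubate 48 hr (37 C, 5% CO2), are stained 40 min with Hoechst, and nuclear fluorescence is enumerated; a rise in nuclei with high DNA signal marks re-replication.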
ELG1 DNA repair – ELG1-dependent DNA repair inhibition; HEK293T ELG1-luciferase reporter, luminescence, 16 h; DNA damage induced by 5-fluorouridine; Potency, µM (doses to about 46.1 µM), without a hit: at the top dose activity change, negative = inhibition, most hits filed as inhibitors; hit rate 2.3% among 330,000; AID 504467; note: % is set by controls: 0 for no effect and ±100 for the full control effect; nearly all actives have a fitted effect of over 55% in size
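Reporter activity after DNA damage by 5-fluorouridine is monitored. Compound-treated cells incubate 16 hr at 37 °C, then ONE-Glo is added for 30 min before luminescence reading.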
MCF10A rereplic – DNA re-replication induction in MCF 10a cells | MCF 10A DNA re-replication, Hoechst nuclear intensity, 48 h | Potency, µM (highest dose often 46.1 µM), for inactives: at the highest dose activity, positive = re-replication, actives largely listed as activators | hit rate 2.9% among 350,000 | AID 624296; note: % of control where 0% means no effect; nearly all actives have a fitted effect of over 50% in size
* hit, by the source's call; i = inactive; ? = inconclusive; . = no result given; ! = not active in a repeat; [ ] = remark or other dose. A selection: hits, their analogues and other compounds. The true share with any hit is near 8.1%. Calls come from the whole dose curve; as a rule, active = well fitted curve in the direction sought with a large enough effect; inconclusive = small, poorly fitted or top-dose-only effect, or another doubt; inactive = no such curve, though single readings can be large; an effect the other way counts as inactive or inconclusive. Potency is the fitted concentration of half-maximal effect.

SMILES	KB-3-1 tox	KB-V1 MDR tox	SW480 rereplic	ELG1 DNA repair	MCF10A rereplic
O=c1c2ccc(Cl)cc2[nH]c(=S)n1Cc1cccnc1	i	18.4µM*	-4.3%	-1.7%	24.1%
CC(=O)n1cc([C@H]2C=C(C(=O)N3CCN(Cc4ccccc4)CC3)O[C@@H](OCCCCO)C2)c2ccccc21	i	i	18.4%[9.22 µM]	-6.3%	-0.9%
CCN(CC)c1nc(Nc2ccccc2)nc(Oc2ccc(=O)n(C)n2)n1	?	6.51µM*	-9.4%	16.5%	?
O=C(NCCc1csc(-c2ccc(F)cc2)n1)c1cccc(F)c1	?	i	.	.	.
COc1ccc(OC)c(C(O)CNC(=O)CN)c1 (configuration not stated)	i	i	?	2.4%	23.3%
Cc1[nH]c2ccccc2c1C(=O)C(C)OC(=O)c1ccc([N+](=O)[O-])o1 (configuration not stated)	?	?	?	1.1%	23.1µM*
O=C(NCCc1csc(-c2cccnc2)n1)c1ccc(Br)o1	i	i	-4.1%	11.6µM*	9.0%
Cc1cccc(OCC(=O)Nc2cccc(-c3nnc(-c4ccccc4)o3)c2)c1C	i	i	0.7%	-5.7%	-1.4%
COC(C(=O)NNC(=O)CCc1ccccc1)c1ccccc1 (configuration not stated)	i	i	-7.5%	-12.5%	-0.5%
CC(C)(C)C(=O)CN1C(=O)NC2(CCOc3ccccc32)C1=O (configuration not stated)	i	i	-3.8%	2.7%	5.3%
COc1ccc2c(c1)c1c3n2CCN(C)C3=NCC1	i	i	-11.1%	3.2%	?
C=CCn1c(C(C)NC(=O)c2ccc(C)cc2)n[nH]c1=S (configuration not stated)	i	?	1.7%	11.8%	0.3%
COc1cccc(OCC(=O)NC2CCCCCC2)c1	i	i	-6.0%	?	-2.1%
CCOC(=O)c1c(N)c2cc([N+](=O)[O-])ccc2n1C	i	?	7.8%	27.7%	-0.7%
CCOC(=O)c1c(C)oc2ccc(N(C(C)=O)S(=O)(=O)c3c(C)cc(C)cc3C)cc12	23.1µM*	4.11µM*	.	.	.
COc1ccccc1NC(=O)CNC(c1ccccc1)c1ccccc1	i	i	7.1%	8.5%	?
COc1ccc(CN2CCN(C(=O)c3cccc4ccccc34)CC2)cc1Br	i	i	-4.3%	?	18.8%
CNC(=O)c1ccc(Nc2nc(-c3ccccc3)nc3ccccc23)cc1	i	?	-2.1%	14.6µM*	?
COc1ccc(OC)c(C(=O)CSc2ncc3c(n2)-c2ccccc2N(Cc2ccccc2C)S3(=O)=O)c1	i	?	.	.	.
COc1cccc(CN(Cc2cccnc2)S(=O)(=O)c2ccc(-n3cnnn3)c(C)c2)c1	?	?	53.2%	?	-7.8%
O=C1C=C(Nc2ccccc2O)c2ccccc2C1=O	18.4µM*	20.6µM*	6.51µM*	?	?
CCCn1c(C)cc(/C=C(\C#N)C(=O)OCC(=O)Nc2ccc(OC)c(Cl)c2)c1C	i	?	6.9%	-19.6%	3.5%
C=CCOC(=O)c1[nH]c2c(c1C)C(=O)CC(c1ccco1)C2 (configuration not stated)	?	?	0.184µM*	-2.9%	?
CCn1c(SCC(N)=O)nnc1-c1cc2c(C)nn(-c3ccccc3)c2s1	i	13µM*	-7.1%	?	3.2%
CCCC(=O)NC(c1ccccc1)c1c(O)ccc2ccccc12 (configuration not stated)	i	i	3.7%	-4.1%	10.6%
CCc1nc(NCCN2CCOCC2)c(C#N)c2c1CCCC2	i	i	-0.7%	-13.5%	-1.9%
COc1ccc(S(=O)(=O)N2CCC(NC(=O)N3CCOCC3)CC2)cc1	i	i	-4.2%	15.4%	-0.8%
O=C(NC(=S)Nc1cccc(Cl)c1N1CCCCC1)c1ccc2c(c1)OCCO2	i	14.6µM*	?	3.0%	4.61µM*
O=C(Nc1ccc(-c2nc3cc(Cl)ccc3o2)cc1)C1CCCO1 (configuration not stated)	i	10.3µM*	3.6%	?	?

Screening data: PubChem BioAssay, National Center for Advancing Translational Sciences (NCATS)
